Source: PubChem BioAssay
This is a sample that favours compounds with a hit; in the whole collection about 3.8% have one here.
NTR1 agonist = agonists of human neurotensin receptor NTR1; AID 493036; 330,000 tested, 0.17% active; P30989; activation, % at 20 µM; NTR1-U2OS beta-arrestin-GFP spot imaging, agonist mode;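 active means activation at or above 40% of the spot to cytoplasm intensity ratio, with at least 20 cells analyzed; inconclusive means wells under 20 cells, flagged as cytotoxic or low count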;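 further: 0% = DMSO without peptide and 100% = 100 nM NTR1 peptide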
697 NFkB inh = inhibitors of the PMA/ionomycin-induced NF-kB reporter in 697 B cells; 697 B-cell NF-kB luciferase reporter, 16 h; inhibition, % at 4 µM; 330,000 tested, 0.33% active; in the data active means inhibition above about 35%
Jurkat NFkB inh = lowers PMA/ionomycin-induced NF-kB signal in Jurkat cells | AID 435003 | PMA/ionomycin-induced NF-kB luciferase reporter, luminescence | 330,000 tested, 0.53% active | inhibition, % at 4 µM; in the data active means inhibition above about 50%
Beta apoptosis = beta cell apoptosis inhibition; INS-1E cytokine-induced death, ATP luminescence, 48 h; percent of positive-control rescue, neutral wells zero; protection from apoptosis, % (concentration not given with the values); 300,000 tested, 0.8% active; AID 435005;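 active means Every replicate reaches about 75%, or at least half do and their mean reaches it too, limit read from the data; inconclusive means At least half of replicates reach the limit but their mean does not; inactive means Under half of replicates reach the limit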;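 further: 0% = cytokine-treated negative control wells and 100% = positive control rescue; higher means more ATP so stronger rescue from cytokine killing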
A1 inh = inhibitors of the anti-apoptotic protein A1, read as caspase activation; caspase activation, % (concentration not given with the values); 330,000 tested, 0.066% active; MEF A1-2A-BIM cells, Caspase-Glo 3/7 luminescence, 3 h; percent of clofoctol response, vehicle zero; AID 2462;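 active means over half of replicate activation scores above 10%, or exactly half above 10 with the replicate mean above 10; inconclusive means replicate mean below 10 yet half the replicates above 10; inactive means over half of replicates below 10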
Mdm2-MdmX inh = human Mdm2/MdmX binding inhibition; O15151+Q00987; SaOS-2 split-luciferase Mdm2/MdmX complementation, luminescence; inhibition, % at 8 µM; 330,000 tested, 3% active;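 active means inhibition of at least 50% at 8 µM in the primary screen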
Target sequence (O15151 whole entry, looked up): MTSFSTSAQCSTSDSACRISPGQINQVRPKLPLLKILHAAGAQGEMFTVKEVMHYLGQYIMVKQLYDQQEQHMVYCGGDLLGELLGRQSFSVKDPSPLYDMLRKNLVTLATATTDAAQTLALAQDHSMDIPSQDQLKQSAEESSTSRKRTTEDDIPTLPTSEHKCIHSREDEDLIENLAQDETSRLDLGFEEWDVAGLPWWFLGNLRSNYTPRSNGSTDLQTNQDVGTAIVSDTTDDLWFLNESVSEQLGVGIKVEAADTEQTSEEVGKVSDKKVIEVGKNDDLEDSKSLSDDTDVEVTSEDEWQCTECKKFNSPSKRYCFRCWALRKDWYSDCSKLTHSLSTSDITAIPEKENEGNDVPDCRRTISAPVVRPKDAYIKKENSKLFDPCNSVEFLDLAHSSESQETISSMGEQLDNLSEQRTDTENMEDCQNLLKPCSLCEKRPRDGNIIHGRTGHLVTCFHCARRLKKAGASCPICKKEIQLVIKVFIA
Target sequence (Q00987 whole entry, looked up): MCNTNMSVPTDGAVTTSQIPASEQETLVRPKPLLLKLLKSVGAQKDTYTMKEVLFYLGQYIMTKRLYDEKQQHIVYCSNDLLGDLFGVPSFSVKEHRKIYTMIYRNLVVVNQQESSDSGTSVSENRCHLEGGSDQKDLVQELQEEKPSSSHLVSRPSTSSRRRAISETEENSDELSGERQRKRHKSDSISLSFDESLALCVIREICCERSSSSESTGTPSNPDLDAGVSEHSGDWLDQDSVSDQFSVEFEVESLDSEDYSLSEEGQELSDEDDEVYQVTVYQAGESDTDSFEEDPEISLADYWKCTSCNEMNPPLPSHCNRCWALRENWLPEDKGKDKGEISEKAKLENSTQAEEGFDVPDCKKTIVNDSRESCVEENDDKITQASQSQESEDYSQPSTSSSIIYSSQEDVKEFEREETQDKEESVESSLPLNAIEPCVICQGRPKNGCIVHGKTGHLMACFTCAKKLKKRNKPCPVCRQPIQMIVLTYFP
Mdm2-MdmX conf = confirmation of human Mdm2/MdmX interaction inhibitors; shares compounds with Mdm2-MdmX inh; Mdm2-MdmX binding, luminescent assay; inhibition, % at 8 µM; 10,000 tested, 55% active; AID 489028; in the data active means inhibition above about 40%
Full FLuc ctr = counter-screen for Mdm2/MdmX inhibitors: full-length luciferase | shares compounds with Mdm2-MdmX inh | SaOS-2 full-length luciferase counterscreen, luminescence | inhibition, % at 8 µM | 6,200 tested, 77% active;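 active means mean inhibition at 8 µM reaching about 37%, which flags the compound as non-specific, limit read from the data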;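 further: p53-null SaOS-2 cells with luciferase driven by a doxycycline-inducible promoter; compound on cells about two nights before reading with doxycycline added after day one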
* = called active by the depositor; ? = inconclusive; . = not tested or not shown.

SMILES	NTR1 agonist	697 NFkB inh	Jurkat NFkB inh	Beta apoptosis	A1 inh	Mdm2-MdmX inh	Mdm2-MdmX conf	Full FLuc ctr
c1ccc(OCCSc2nnnn2-c2ccccc2)cc1	5	-178	-126	3	-1	-211	.	.
COCCn1c(SCC(=O)NC2CC2)nc2ccccc21	-1	-5	-3	-1	0	-15	.	.
COCCN(Cc1cc2cc(C)ccc2n2nnnc12)C(=S)Nc1ccccc1C	4	-7	3	-2	-1	51*	0	.
Cc1nc([N+](=O)[O-])c(Sc2nc3ccccc3n2C)n1Cc1ccccc1	6	-11	-4	-7	0	51*	27	.
CCCCN(CC)CCCNC(=O)c1cc2c(=O)n(CC)c3ccccc3c2s1	1	22	-10	4	1	79*	60*	55*
O=C(C1CCC1)N1CCCc2cc(S(=O)(=O)N3CCN(c4ccccc4)CC3)ccc21	3	-10	-7	2	1	26	.	.
COc1ccc(-c2cn3cccc(C)c3n2)cc1F	0	-98	-101	-1	-4	-188	.	.
O=C(Oc1c(-c2ccccc2)c(=O)n2c3c(cccc13)CC2)c1cccc([N+](=O)[O-])c1	5	25	8	1	1	70*	75*	39*
CC(C)C(=O)NC(c1cccs1)c1cc([N+](=O)[O-])c2cccnc2c1O (centres undefined)	1	-6	-5	97*	-1	68*	70*	57*
Cc1nnc(NC(=O)c2nn(CC(C)C)c(=O)c3ccccc23)s1	-1	21	5	3	1	6	.	.
Cc1ccc(/C(N)=N/OC(=O)c2ccc(F)cc2)cc1	3	-100	-95	-6	-6	59*	16	.
CCC(C)N(C(=O)COC(=O)c1ccccc1SCC(=O)N1CCCC1)C1CCS(=O)(=O)C1 (centres undefined)	3	-24	-7	-5	0	18	.	.
Cc1nn(Cc2ccccc2Cl)c2sc(C(=O)Nc3ccccc3N3CCOCC3)cc12	6	12	18	3	0	55*	61*	61*
COc1ccc(Cl)c2sc(N(CCN(C)C)C(=O)CCS(=O)(=O)c3ccc(C)cc3)nc12	0	13	13	.	0	12	.	.
Cc1cc(OCC(=O)N[C@@H](CSCc2ccccc2)C(=O)O)c2c(C)c(C)c(=O)oc2c1	-1	8	-4	0	1	18	.	.
O=C1N(CCCl)c2ccc(Br)cc2C12OCCO2	1	-8	-15	.	1	-12	.	.
O=C(CN1C(=O)c2ccccc2S1(=O)=O)NC1CCCC1	1	10	13	-2	1	34	.	.
CC(C)C(=O)NC(c1ccco1)c1ccc2cccnc2c1O (centres undefined)	4	-7	33	117*	-1	82*	64*	24
O=S(c1ccc2ccccc2c1)c1cnns1 (centres undefined)	4	-106	36	-24	0	57*	28	.
CC(C)Cn1c(N)c(C(=O)COC(=O)c2cc(C(F)(F)F)nc3c(C(F)(F)F)cccc23)c(=O)n(C)c1=O	-1	-2	10	-5	-1	88*	5	.
COc1ccccc1NCC(=O)N/N=C/c1c(O)ccc2ccccc12	5	7	8	77*	1	87*	77*	25
Cc1cc(C)n(-c2ccc3cccc(NS(C)(=O)=O)c3n2)n1	-2	-23	34	.	-1	74*	44*	32
COc1ccc(C(CNC(=O)c2oc3cc(C)c(C)cc3c2C)N2CCCCC2)cc1 (centres undefined)	14	-15	14	0	2	51*	-10	.
O=C(Nc1cccnc1Cl)c1cc2ccccc2o1	-1	4	-128	-6	-8	-32	.	.
CCCn1c(N)c(C(=O)CN(C)CC(=O)Nc2ccccc2C(F)(F)F)c(=O)[nH]c1=O	0	21	-7	.	.	24	.	.
SMILES	NTR1 agonist	697 NFkB inh	Jurkat NFkB inh	Beta apoptosis	A1 inh	Mdm2-MdmX inh	Mdm2-MdmX conf	Full FLuc ctr
c1ccc(NC2=NCCN2CCCC2CCCCC2)cc1	-4	-1	14	3	1	32	.	.
COc1ccc(/C=N/NC(=O)c2ccc3ccccc3c2)cc1OS(=O)(=O)c1ccc(NC(C)=O)cc1	3	2	37	.	1	68*	55*	58*
CCN1C(=O)[C@H]2[C@@H](c3ccc(-c4ccc(Cl)c(Cl)c4)cc3)N3CCCC[C@@]3(C(=O)OC)[C@H]2C1=O	6	-1	1	9	-2	66*	24	.
O=c1[nH]c(CSc2nc(-c3ccccc3)cs2)nc2ccccc12	4	-8	1	-1	0	23	.	.
CN1C(=O)CSC1=S	-1	-12	4	4	1	8	.	.
N#CC1=C(N)N2C(=C(C#N)C1c1cccc(Br)c1)Nc1ccccc12 (centres undefined)	13	17	7	100*	0	100*	44*	40*
NS(=O)(=O)c1ccc(CCNC(=O)c2ccc(-c3ccccc3)cc2)cc1	0	-1	8	.	1	22	.	.
O=C(COc1ccccc1[N+](=O)[O-])N1CCN(c2ccccn2)CC1	0	12	17	-5	0	5	.	.
COC(=O)c1ccc(CNC(=O)c2ccc(S(=O)(=O)N3CCCC(C)C3)cc2)cc1 (centres undefined)	0	1	-6	5	0	0	.	.
O=C(O)COc1ccccc1C(Nc1cccnc1)c1cc(Cl)c2cccnc2c1O (centres undefined)	1	16	9	.	.	-15	.	.
Cc1nc2ccc(NC(=O)c3nn(CC(C)C)c(=O)c4ccccc34)cc2s1	5	-93	16	-2	1	77*	86*	51*
CC(=O)c1ccc(Nc2cc(C)nc3ccc(C)cc23)cc1	3	5	34	26	1	51*	37	90*
O=C(NC1CCN(Cc2ccc(Cl)cc2)CC1)c1cn(-c2ccccc2)nc1-c1cccnc1	2	12	19	21	1	53*	32	.
Cc1ccc2nc(Cl)c3nnnn3c2c1	17	-17	-5	-15	0	97*	90*	11
CC(=O)c1ccc(N2CCN(c3ccc4cc(S(=O)(=O)N5CCC(C)CC5)ccc4n3)CC2)cc1	2	-43	24	23	0	61*	-2	.
O=C1N=C(N2CCCCC2)SC1=C1CCCC1	0	-15	-23	4	-4	-17	.	.
COc1ccc(C(=O)Nc2cc(C)c3c(=O)oc4ccccc4c3n2)cc1	7	10	6	8	0	74*	25	.
CC(C)N(C(=O)c1nn(C)c2c1CSc1ccccc1-2)C1CCCCC1	9	10	-5	-1	0	44	.	.
